Bioassay records from PubChem.
In the library only some 19% were active in any assay of this set; here they are far more common.
HepG2 tox – kills HepG2 cells in TGF-b inhibitor counter-screen; HepG2 CAGA-GFP viability, ATP luminescence, 18 h; Potency, µM (top dose mostly 46.1 µM), hits mostly cytotoxic; actives 0.76% (n = 410,000); AID 588856
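CellTiter-Glo luminescence gave cytotoxicity after 18 hours at 37 degrees C. The cells were HepG2 CAGA-GFP in 1% FBS DMEM, stimulated with 500 pg/mL TGF-beta after compound addition. %Activity was normalised to no-cell wells (complete cell-killing) and DMSO (no toxicity), and curves were fitted and classified.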
TDP1 block – inhibitors of human tyrosyl-DNA phosphodiesterase TDP1; Q9NUW8; recombinant TDP1, AlphaScreen DNA substrate cleavage; Potency, µM (doses to about 130 µM), hits mostly inhibitors; actives 0.28% (n = 350,000); further: nearly all actives have a fitted effect of over 40% in size
Target sequence (Q9NUW8 whole entry, looked up): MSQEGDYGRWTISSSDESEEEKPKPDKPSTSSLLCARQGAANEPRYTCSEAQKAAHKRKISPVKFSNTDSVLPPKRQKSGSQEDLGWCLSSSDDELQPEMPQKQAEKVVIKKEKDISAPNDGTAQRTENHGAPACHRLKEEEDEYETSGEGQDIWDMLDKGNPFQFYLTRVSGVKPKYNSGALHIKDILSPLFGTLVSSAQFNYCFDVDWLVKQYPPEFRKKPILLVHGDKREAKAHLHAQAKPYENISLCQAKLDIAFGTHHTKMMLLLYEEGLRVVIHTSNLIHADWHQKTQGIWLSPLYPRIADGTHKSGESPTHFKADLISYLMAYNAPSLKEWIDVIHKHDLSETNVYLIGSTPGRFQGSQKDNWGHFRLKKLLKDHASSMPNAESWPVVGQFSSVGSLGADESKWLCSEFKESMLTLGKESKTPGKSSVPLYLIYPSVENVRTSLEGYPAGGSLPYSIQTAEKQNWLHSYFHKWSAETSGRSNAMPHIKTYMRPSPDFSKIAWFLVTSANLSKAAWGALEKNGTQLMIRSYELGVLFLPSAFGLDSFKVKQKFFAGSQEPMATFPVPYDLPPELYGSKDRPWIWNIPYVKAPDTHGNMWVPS
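Recombinant E. coli-expressed Tdp1 (1 nM) preincubated with compound 15 min at RT, then 5'-biotin/3'-phosphotyrosine-FITC DNA substrate (15 nM) added for 5 min. AlphaScreen beads (10 ug/ml) added, 10 min RT; tyrosine-FITC cleavage read as signal loss.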
IL1B secr inh – inhibitors of inflammasome signaling (IL-1 beta secretion) | THP-1 LPS/ATP IL-1B secretion, AlphaLISA, 16 h; active compounds read low | activity change, % at 57.5 µM | actives 4.7% (n = 360,000); in the data active means activity change below about -50%; inconclusive means mostly about -30% to -49%
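Secreted IL-1B measured by AlphaLISA bead assay after 16 h compound exposure of THP-1 cells; compounds (final up to 57.5 uM) added 1 h before LPS (250 ng/mL) and ATP (1.25 mM) stimulation; lower signal means less secretion.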
DT40 TDP1 no CPT – qHTS for Inhibitors of human tyrosyl-DNA phosphodiesterase 1 (TDP1): qHTS in cells in absence of CPT. AID 686978, 2013. actives 15% (n = 420,000). Potency, µM (titrated, usually from 46.2 µM), most hits filed as inhibitors. DT40 Tdp1-/- hTDP1 cells, no CPT, ATP luminescence, 48 h; further: nearly all actives have a fitted effect of over 55% in size
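Chicken DT40 Tdp1-/- cells complemented with human TDP1, screened without camptothecin (DMSO vehicle only), 400 cells/well. Compounds pin-transferred, cells incubated at 37 °C for at least 48 hr. Growth read as ATP-dependent luminescence (CellTiter-Glo, 30 min at RT).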
TGFb inhibitor – TGF-b pathway inhibition; HepG2 CAGA-GFP TGF-b/SMAD3 reporter, GFP fluorescence, 18 h; TGF-beta stimulated, 500 pg/mL final; actives 1.2% (n = 410,000); Potency, µM (doses to about 46.1 µM), usual class: inhibitors; further: nearly all actives have a fitted effect of over 65% in size
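HEPG2 CAGA-GFP reporter cells (1000/well, DMEM with 1% FBS) received compounds, then recombinant TGF-beta at 500 pg/mL final for 18 hours at 37 degrees C. Per-cell GFP summed per well was normalised to unstimulated and stimulated DMSO controls before curve fitting.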
DT40 TDP1 CPT – DT40-hTDP1 cell growth loss with CPT | chicken DT40 Tdp1-/-;hTDP1 cells + 20 nM CPT, ATP luminescence, 48 h | Potency, µM (doses to about 46.2 µM), usual class: inhibitors | actives 12% (n = 420,000); further: nearly all actives have a fitted effect of over 55% in size
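Chicken DT40 Tdp1-/- cells stably complemented with human TDP1 were seeded at 400 cells/well in medium containing 20 nM camptothecin, exposed to pin-transferred compounds, and grown at 37 °C for at least 48 hr. Viability was read as ATP luminescence.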
Of the large screens only hits and unclear results are named; the others gave an inactive call. Unless noted, the call rests on the fitted dose curve; in most records, active means well fitted curve in the direction sought with a large enough effect; inconclusive means small, poorly fitted or top-dose-only effect, or another doubt; inactive means no such curve, though single readings can be large; an effect the other way counts as inactive or inconclusive.

O=C(CN1CCN(S(=O)(=O)c2ccc(Br)s2)CC1)N1CCc2ccccc21	DT40 TDP1 no CPT inconclusive, DT40 TDP1 CPT inconclusive (no result: TDP1 block)
Cc1ccc(-c2nc3n(n2)Cc2ccccc2-3)cc1	DT40 TDP1 no CPT inconclusive, DT40 TDP1 CPT inconclusive
O=C(/C=C/c1ccccc1)c1ccccc1	IL1B secr inh inconclusive, TGFb inhibitor inconclusive, DT40 TDP1 CPT 15µM
O=C(c1cc(COc2ccc(F)cc2Cl)on1)N1CCC(c2ccncc2)CC1	IL1B secr inh inconclusive, DT40 TDP1 no CPT 6.51µM, TGFb inhibitor inconclusive, DT40 TDP1 CPT 6.51µM
COc1ccc(-n2c(=O)c3c4c(sc3n(Cc3c(F)cccc3Cl)c2=O)CN(C(C)=O)CC4)cc1OC	DT40 TDP1 no CPT inconclusive, DT40 TDP1 CPT inconclusive (no result: IL1B secr inh)
Cc1ccc(-c2cc(C(F)F)n3ncc(C(=O)N4CCc5ccccc54)c3n2)cc1	DT40 TDP1 no CPT 1.8µM, TGFb inhibitor inconclusive, DT40 TDP1 CPT 1.8µM
COc1ccc(/C=C/C=C2\N=C(SC)SC2=O)cc1	DT40 TDP1 no CPT 29µM, DT40 TDP1 CPT 23µM
CC(C)C[C@@H](CC(=O)N[C@@H](CCC(=O)O)CC(=O)O)NC(=O)[C@@H]1CNCC[C@H]1NC(=O)C[C@H](CCCN)NC(=O)C[C@H](Cc1ccccc1)NC(=O)[C@@H]1CCCC[C@H]1N	none (no result: HepG2 tox, IL1B secr inh, DT40 TDP1 no CPT, TGFb inhibitor, DT40 TDP1 CPT)
CCCC1=C(C(=O)OCC)C(c2ccc(OC)c(CSc3ccccn3)c2)C(C#N)=C(N)O1 (centres undefined)	DT40 TDP1 no CPT inconclusive, DT40 TDP1 CPT inconclusive
COc1ccc(N(C)C(=O)c2cn(CC(C)C)c(=O)c3cc(OC)c(OC)cc23)c(OC)c1	HepG2 tox 7.1µM, DT40 TDP1 CPT inconclusive (no result: TDP1 block)
Cc1ccccc1OCC(=O)N/N=C/c1cn(Cc2ccccc2)c2ccccc12	DT40 TDP1 no CPT inconclusive, TGFb inhibitor 8.91µM
CCCCn1c(N)c(N(CCOC)C(=O)COC(=O)COc2cc(C)c(Cl)cc2C(C)C)c(=O)[nH]c1=O	IL1B secr inh -98, TGFb inhibitor inconclusive
Cc1cccc(S(=O)(=O)N2CCCc3ccccc32)c1	DT40 TDP1 no CPT inconclusive, DT40 TDP1 CPT 26µM (no result: TDP1 block)
O=[N+]([O-])c1cccc(/C=N/Nc2nc(N3CCCCC3)nc(N3CCCCC3)n2)c1	DT40 TDP1 no CPT inconclusive, DT40 TDP1 CPT inconclusive
COc1ccc(-c2cccc3c2OC(CNC(=O)c2ccc4c(c2)OCO4)C3)nn1 (centres undefined)	none (no result: HepG2 tox, TDP1 block, IL1B secr inh, TGFb inhibitor)
CC1=C(C)CC(c2ccccc2)C(C(=O)c2ccccc2O)C1 (centres undefined)	none (no result: HepG2 tox, IL1B secr inh, DT40 TDP1 no CPT, TGFb inhibitor, DT40 TDP1 CPT)
COc1ccc(NC(=O)CSc2nc3ccccc3n2CC(=O)N2CCCC(C)C2)cc1 (centres undefined)	DT40 TDP1 no CPT 21µM, DT40 TDP1 CPT inconclusive (no result: IL1B secr inh)
CC1S/C(=N/N=C2CCCCC2)NC1=O (centres undefined)	DT40 TDP1 no CPT 10µM, DT40 TDP1 CPT 2.9µM
S=C(NCc1cccnc1)Nc1ccc(Cl)c(Cl)c1	IL1B secr inh -57.7, DT40 TDP1 no CPT inconclusive, TGFb inhibitor inconclusive
CN1C(=O)c2cccc(NCCCCCCN3C(=O)c4ccccc4C3=O)c2C1=O	IL1B secr inh inconclusive, DT40 TDP1 no CPT 9.2µM, DT40 TDP1 CPT 21µM
CCC(C)(C(=O)NC1CCCCC1)N(Cc1ccco1)C(=O)Cc1cccs1 (centres undefined)	DT40 TDP1 no CPT inconclusive, DT40 TDP1 CPT inconclusive
Fc1ccc(NC(=S)NC2CCCCC2)c(F)c1F	DT40 TDP1 no CPT 21µM, TGFb inhibitor inconclusive, DT40 TDP1 CPT 21µM
CN(C)c1cccc(CNC(=O)c2csc([C@@H]3O[C@H](CO)[C@@H](O)[C@H]3O)n2)c1	DT40 TDP1 no CPT 11.6µM, DT40 TDP1 CPT 13µM (no result: TDP1 block)
COC(=O)CN(c1ccccc1[N+](=O)[O-])S(=O)(=O)c1ccccc1	none
O=C(CNC(=O)Cc1ccccc1)NCc1cccs1	none
O=[N+]([O-])c1cccc(/C=N/Nc2nc(NCc3ccccc3)nc(N3CCOCC3)n2)c1	DT40 TDP1 no CPT inconclusive, DT40 TDP1 CPT 15µM
CCc1ccc(C(=O)c2cn(CC(=O)Nc3cccc(C)c3C)c3nc(C)ccc3c2=O)cc1	DT40 TDP1 CPT inconclusive (no result: IL1B secr inh)
C/C=C(/CC[C@@H](C)[C@H]1CC[C@H]2C3=CC[C@H]4[C@H](C)[C@@H](O)CC[C@]4(C)[C@H]3CC[C@]12C)C(C)C	none (no result: HepG2 tox, TDP1 block, IL1B secr inh, TGFb inhibitor)
